# This is one part of a sample in which hits are shown more often than they occur.
# p53 reactivator – qHTS assay for re-activators of p53 using a Luc reporter; H1299 p53-A138V BP100-luciferase reporter, luminescence, 24 h; Potency, µM (highest dose often 92.2 µM), actives largely listed as activators; 0.063% of 320,000 active; AID 504706, 2011; note: nearly all actives have a fitted effect of over 45% in size
#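 H1299 (p53-null), stable ts p53-A138V + BP100-Luc; 1000 cells/well, Opti-MEM/10% FBS; cpd 4 pt, 1:5; 24 h, 37 deg C, 5% CO2; detection reagent 10 min RT; luminescence.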
# USP2a inh – qHTS Assay for Inhibitors of Ubiquitin-specific Protease USP2a Using CHOP2 as the Reporter; Ubiquitin carboxyl-terminal hydrolase 2 (Homo sapiens), O75604; Potency, µM (doses to about 38.3 µM), actives largely listed as inhibitors; AID 463254, 2010; USP2 core, Ub-CHOP2 coupled fluorogenic reporter, 485/531; 0.01% of 330,000 active
#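 Cell-free coupled assay: 10nM USP2 core preincubated 30min RT with compound in Tris-HCl pH 8.0/CaCl2/CHAPS buffer, then 25nM Ub-CHOP2 and 25nM reporter substrate; fluorescence (Ex 485/Em 531) read after 60min RT, normalized to NEM inhibition, concentration-response curves fitted.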
# ClpP mod – qHTS Assay for Activators of ClpP. purified B. subtilis ClpP, FRET peptide cleavage, 20 min. Potency, µM (doses to about 57.5 µM). ATP-dependent Clp protease proteolytic subunit (Bacillus subtilis (strain 168)), P80244. 1.9% of 340,000 active. AID 651965, 2013; active = well fitted falling curve with a large enough effect; inconclusive = small, poorly fitted or top-dose-only effect; inactive = no such curve, though single readings can be large or run the other way; note: the source files actives as falling curves though it sought activators and does not explain the sign; nearly all actives have a fitted effect of over 65% in size
#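 FRET quenching reversal measured ClpP activation: 10 microg/mL B. subtilis ClpP at pH 8 with the FRET-FV decapeptide, read at 430 nm after 320 nm excitation. The 20-min minus 0-min signal was scaled between DMSO/no-enzyme wells and ADEP (5.8 microM final).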
# Eya2 phos inh – qHTS Assay for Inhibitors of the Phosphatase Activity of Eya2. Protein phosphatase EYA2 (Homo sapiens), O00167. recombinant Eya2, OMFP fluorescence dephosphorylation (OMFP is methylfluorescein phosphate). Potency, µM (series often up to 76.9 µM), usual class: inhibitors. 0.006% of 330,000 active. AID 488837, 2010
# Target sequence (O00167 whole entry, looked up): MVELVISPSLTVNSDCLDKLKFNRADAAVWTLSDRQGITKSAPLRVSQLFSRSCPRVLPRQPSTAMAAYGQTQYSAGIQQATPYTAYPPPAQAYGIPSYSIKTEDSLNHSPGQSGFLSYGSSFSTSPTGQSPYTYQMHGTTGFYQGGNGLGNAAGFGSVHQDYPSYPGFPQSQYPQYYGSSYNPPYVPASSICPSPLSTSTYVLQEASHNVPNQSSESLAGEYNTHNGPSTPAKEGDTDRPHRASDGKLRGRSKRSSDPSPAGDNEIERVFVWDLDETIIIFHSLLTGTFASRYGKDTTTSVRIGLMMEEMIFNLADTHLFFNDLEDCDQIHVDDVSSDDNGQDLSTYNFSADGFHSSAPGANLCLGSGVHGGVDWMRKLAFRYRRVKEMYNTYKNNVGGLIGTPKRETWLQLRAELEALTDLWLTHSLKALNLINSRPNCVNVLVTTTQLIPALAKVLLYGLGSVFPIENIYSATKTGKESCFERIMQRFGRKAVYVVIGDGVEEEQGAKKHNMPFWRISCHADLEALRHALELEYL
#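 Eya2 (0.2 uM) preincubated 10 min at ambient with compound, then OMFP substrate added at 50 uM; 10 min reaction in 50 mM HEPES pH 7.5, 50 mM NaCl, 5 uM MgCl2, 0.05% BSA, 1 mM DTT. Fluorescence read at Ex 485/Em 525 nm.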
# MmCpn inh – Inhibitors of TCP-1 ring complex (TRiC) of Methanococcus maripaludis (MmCpn): qHTS; Potency, µM (highest dose often 76.9 µM), most hits filed as inhibitors; 0.031% of 330,000 active; purified Mm-Cpn ATPase, ADP Transcreener TR-FRET; Chaperonin Mm-Cpn (Methanococcus maripaludis); note: nearly all actives have a fitted effect of over 80% in size
#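 Inhibition of chaperonin ATP hydrolysis is measured as reduced ADP production, detected by competitive TR-FRET in which signal falls with ADP. Final enzyme 25 nM and ATP 10 uM, reacted 30 min at 37°C.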
# Integrin act MD – qHTS for Activators of Integrin-Mediated Alleviation for Muscular Dystrophy; Potency, µM (doses to about 38.3 µM), usual class: activators; 0.064% of 350,000 active; alpha7betagal myoblasts, beta-gal FDG fluorescence, 48 h; note: nearly all actives have a fitted effect of over 60% in size
#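 alpha7betagal+/- myoblasts (passage 13, 250/well) treated 48 h at 37C with compounds at 1:260 dilution of DMSO stock. Lysed, then beta-galactosidase activity read as FDG fluorescence (ex 480/em 540) after 30 min, with pre-read for autofluorescence.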
# Hits are given with their value; - = inactive; ? = inconclusive; . = no result shown; [ ] = dose if it differs, or a comment. Unless noted, calls come from the whole dose curve; as a rule, active = well fitted curve in the direction sought with a large enough effect; inconclusive = small, poorly fitted or top-dose-only effect, or another doubt; inactive = no such curve, though single readings can be large; an effect the other way counts as inactive or inconclusive.
SMILES,p53 reactivator,USP2a inh,ClpP mod,Eya2 phos inh,MmCpn inh,Integrin act MD
Cc1ccc(S(=O)(=O)c2c(N)n(NC(=O)c3ccco3)c3nc4ccccc4nc23)cc1,-,-,8.9µM,-,-,?
Cc1ccc(-c2noc(/C=C/c3ccccc3)n2)cc1,-,-,-,-,-,-
COc1ccc(NS(=O)(=O)c2cccc(C(=O)NCC(c3ccc(OC)cc3)N3CCCC3)c2)cc1 (centres undefined),-,-,28.2µM,-,-,-
C=C1C=C(C(F)F)n2ncc(C(=O)NCc3ccc(F)cc3)c2N1,.,.,-,.,.,.
COc1ccc(-c2oc3ccc(-c4cc(OC)c(OC)c(OC)c4)cc3c2-c2ccc(OC)cc2)cc1,.,.,-,.,.,-
O=C(CN1C(=O)CC(c2ccccc2)Sc2ccccc21)Nc1cccc(Cl)c1 (centres undefined),.,.,-,.,.,.
Cc1ccccc1N1C(=O)c2cccc3cccc(c23)C1=O,.,-,-,-,-,-
CCc1cccc(NC(=O)C(c2ccccc2)N2Cc3ccccc3C2=O)c1 (centres undefined),.,.,-,.,.,.
Cc1cc(Nc2ccc(C)c(Cl)c2)n2nc(Cc3ccccc3)nc2n1,.,.,-,.,.,.
COc1ccc(-n2c(SCC(=O)N/N=C(\C)c3cccnc3)nc3ccccc3c2=O)cc1,-,-,31.6µM,-,-,-
CN(Cc1ccccc1)c1ccc(/C=C/c2sc3ccccc3[n+]2C)cc1,.,.,-,.,.,.
CC(C)Oc1ccc(C(=O)Nc2ccc(-c3nc4ccccc4s3)cc2)cc1,.,.,-,.,.,.
CC1=C(C(=O)OC(C)C)C(c2cccnc2)C2=C(CC(C)(C)CC2=O)N1 (centres undefined),-,-,28.2µM,-,-,-
Cn1c2ccc(F)cc2c2ncn(CC3CCCO3)c(=O)c21 (centres undefined),-,-,-,-,-,-
O=C(/C(C=Nc1ccc(F)cc1)=C(/O)c1ccco1)C(F)(F)F,?,-,25.1µM,-,?,-
Cc1ccsc1/C=C/c1ccc2cccc(O)c2n1,40µM,-,-,-,-,-
COc1ccc(NS(=O)(=O)c2ccc3oc(=O)c4[nH]c(=O)c(=O)n(C)c4c3c2)cc1,-,-,20µM,-,-,-
COc1ccc(C2Nc3ccccc3C(=O)N2c2ccc(Cl)cc2)cc1COc1ccc(NC(C)=O)cc1 (centres undefined),.,.,-,.,.,.
CCn1c(=O)c(=O)[nH]c2cc(C(=O)NC3CCCc4ccccc43)ccc21 (centres undefined),-,-,31.6µM,-,-,-[7.66 µM]
COc1ccc(CC(=O)Nc2sc3c(c2C(=O)Nc2ccc(C)cc2)CCCCC3)cc1,.,.,-,.,.,.
Cc1ccc(-n2nc(CO)c(C(=O)NCc3cccs3)n2)cc1C,.,.,28µM,.,.,.
CC(I)CCC(C)[n+]1cccc(I)c1 (centres undefined),.,.,-,.,.,.
CCCCc1nc(NCCNC(=O)c2ccccc2)c(C#N)c2c1CSC(C)(C)C2,-,-,28µM,-,-,-
Cc1ccc(S(=O)(=O)N2CCN(S(=O)(=O)c3ccc4c(c3)OCCCO4)CC2)cc1,.,.,-,.,.,.
Brc1ccc(Nc2c3c(nc4nncn24)CCC3)cc1,.,.,-,.,.,.
SMILES,p53 reactivator,USP2a inh,ClpP mod,Eya2 phos inh,MmCpn inh,Integrin act MD
CNc1ccc(/C=C/c2ccccc2)cc1,.,.,-,.,.,.
CCn1cnc2c(=O)oc3ccc(S(=O)(=O)Nc4ccc(OC)cc4)cc3c21,.,.,-,.,.,.
COc1cccc(N2CCN(C(=O)C3CCC(CNS(=O)(=O)c4ccc(Br)s4)CC3)CC2)c1 (centres undefined),.,.,-,.,.,.
O=C(c1ccc2c(=O)n(-c3ccccc3)c(=O)[nH]c2c1)N1CCN(Cc2cccs2)CC1,.,.,-,.,.,.
COc1ccc(CCn2c(=S)[nH]c(=O)c3nccnc32)cc1OC,.,.,-,.,.,.
Cc1ccccc1N=C1NN=C(c2ccccc2F)CS1,13µM,-,-,-,-,?
COc1ccc(-c2cc([C@H]3[C@H]4C=CC[C@@H](C)[C@@H]4C(=O)N3Cc3ccccc3)ccc2F)cc1OC,-,-,32µM,-,-,-
CCN(CC)c1cc2c(cc1F)c(=O)c(S(=O)(=O)c1ccccc1)cn2Cc1ccccc1,.,.,22µM,.,.,.
O=S(=O)(NCCc1ccccc1)c1cccs1,-,-,.,-,?,-

# Assay outcomes deposited in PubChem by National Center for Advancing Translational Sciences (NCATS).
